# In the supplement of paper PMC12282887:
# ± gives the standard deviation of the averaged measurements.
# Key:
# Assay in all cases: promoter activity interaction Z-score (Lux/OD deviation from empty-vector control); higher = stronger promoter induction by the compound
# [1] = test system: E. coli BW25113 acrABp lux reporter
# Procedure, shortened: (§1)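 E. coli BW25113, as wild type or one of three single-gene deletion strains, carried low-copy luxCDABE promoter reporters and grew in 40 µl LB Lennox in 384-well plates at 37°C, with OD600 and luminescence read every 30 min for 12 h. Each compound was run at four 1:2 dilutions in biological duplicates, integration spanned 0–8 h for wild type and 1–9 h for deletion strains, and wells under 10% of the median growth value were dropped. The score is the Z-transformed residual of growth-normalised luminescence fitted against a control.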
# [2] = test system: E. coli BW25113 marRABp lux reporter
# Procedure, shortened: as §1
# [3] = test system: E. coli BW25113 micFp lux reporter
# Procedure, shortened: as §1
# [4] = test system: E. coli BW25113 ompFp lux reporter
# Procedure, shortened: as §1
# [5] = test system: E. coli BW25113 robp lux reporter
# Procedure, shortened: as §1
# [6] = test system: E. coli BW25113 soxSp lux reporter
# Procedure, shortened: as §1
# [7] = test system: E. coli BW25113 tolCp lux reporter
# Procedure, shortened: as §1
# [8] = 4.8 µg/ml, genetic background: wild type
# [9] = 4.8 µg/ml, genetic background: ΔmarA
# [10] = 4.8 µg/ml, genetic background: Δrob
# [11] = 4.8 µg/ml, genetic background: ΔsoxS
# [12] = 9.5 µg/ml, genetic background: wild type
# [13] = 9.5 µg/ml, genetic background: ΔmarA
# [14] = 9.5 µg/ml, genetic background: Δrob
# [15] = 9.5 µg/ml, genetic background: ΔsoxS
# [16] = 19 µg/ml, genetic background: wild type
# [17] = 19 µg/ml, genetic background: ΔmarA
# [18] = 19 µg/ml, genetic background: Δrob
# [19] = 19 µg/ml, genetic background: ΔsoxS
# [20] = 38.1 µg/ml, genetic background: wild type
# [21] = 38.1 µg/ml, genetic background: ΔmarA
# [22] = 38.1 µg/ml, genetic background: Δrob
# [23] = 38.1 µg/ml, genetic background: ΔsoxS
smiles,measurement,setting,value
NC(N)=S [Thiourea],promoter activity interaction Z-score,[1]; [8],-0.187 ± 0.18
same,promoter activity interaction Z-score,[1]; [9],-0.399 ± 0.26
same,promoter activity interaction Z-score,[1]; [10],-0.36 ± 0.23
same,promoter activity interaction Z-score,[1]; [11],-0.569 ± 0.35
same,promoter activity interaction Z-score,[1]; [12],-0.18 ± 0.14
same,promoter activity interaction Z-score,[1]; [13],0.241 ± 0.33
same,promoter activity interaction Z-score,[1]; [14],0.0155 ± 0.17
same,promoter activity interaction Z-score,[1]; [15],-0.239 ± 0.4
same,promoter activity interaction Z-score,[1]; [16],-0.0387 ± 0.081
same,promoter activity interaction Z-score,[1]; [17],-0.48 ± 0.68
same,promoter activity interaction Z-score,[1]; [18],-0.186 ± 0.13
same,promoter activity interaction Z-score,[1]; [19],-0.351 ± 0.079
same,promoter activity interaction Z-score,[1]; [20],-0.113 ± 0.22
same,promoter activity interaction Z-score,[1]; [21],-0.12 ± 0.22
same,promoter activity interaction Z-score,[1]; [22],0.24 ± 0.064
same,promoter activity interaction Z-score,[1]; [23],-0.0892 ± 0.19
same,promoter activity interaction Z-score,[2]; [8],-0.23 ± 0.42
same,promoter activity interaction Z-score,[2]; [9],-0.11 ± 0.25
same,promoter activity interaction Z-score,[2]; [10],-0.246 ± 0.076
same,promoter activity interaction Z-score,[2]; [11],-0.231 ± 0.24
same,promoter activity interaction Z-score,[2]; [12],-0.161 ± 0.13
same,promoter activity interaction Z-score,[2]; [13],0.055 ± 0.11
same,promoter activity interaction Z-score,[2]; [14],-0.0456 ± 0.0082
same,promoter activity interaction Z-score,[2]; [15],-0.157 ± 0.14
same,promoter activity interaction Z-score,[2]; [16],-0.209 ± 0.12
same,promoter activity interaction Z-score,[2]; [17],-0.407 ± 0.02
same,promoter activity interaction Z-score,[2]; [18],-0.154 ± 0.11
same,promoter activity interaction Z-score,[2]; [19],-0.149 ± 0.038
same,promoter activity interaction Z-score,[2]; [20],-0.45 ± 0.34
same,promoter activity interaction Z-score,[2]; [21],-0.162 ± 0.17
same,promoter activity interaction Z-score,[2]; [22],-0.0285 ± 0.12
same,promoter activity interaction Z-score,[2]; [23],-0.0935 ± 0.032
same,promoter activity interaction Z-score,[3]; [8],-0.235 ± 0.23
same,promoter activity interaction Z-score,[3]; [9],-0.0756 ± 0.059
same,promoter activity interaction Z-score,[3]; [10],-0.0669 ± 0.076
same,promoter activity interaction Z-score,[3]; [11],-0.189 ± 0.15
same,promoter activity interaction Z-score,[3]; [12],0.261 ± 0.46
same,promoter activity interaction Z-score,[3]; [13],-0.0468 ± 0.13
same,promoter activity interaction Z-score,[3]; [14],-0.0323 ± 0.16
same,promoter activity interaction Z-score,[3]; [15],0.0238 ± 0.19
same,promoter activity interaction Z-score,[3]; [16],-0.293 ± 0.083
same,promoter activity interaction Z-score,[3]; [17],-0.144 ± 0.073
same,promoter activity interaction Z-score,[3]; [18],-0.0798 ± 0.19
same,promoter activity interaction Z-score,[3]; [19],-0.203 ± 0.18
same,promoter activity interaction Z-score,[3]; [20],-0.442 ± 0.33
same,promoter activity interaction Z-score,[3]; [21],-0.164 ± 0.059
same,promoter activity interaction Z-score,[3]; [22],-0.0862 ± 0.063
same,promoter activity interaction Z-score,[3]; [23],-0.341 ± 0.12
same,promoter activity interaction Z-score,[4]; [8],0.0411 ± 0.63
same,promoter activity interaction Z-score,[4]; [9],0.273 ± 0.023
same,promoter activity interaction Z-score,[4]; [10],0.0473 ± 0.84
same,promoter activity interaction Z-score,[4]; [11],-0.209 ± 0.4
same,promoter activity interaction Z-score,[4]; [12],0.331 ± 0.68
same,promoter activity interaction Z-score,[4]; [13],0.292 ± 0.32
same,promoter activity interaction Z-score,[4]; [14],0.271 ± 0.042
same,promoter activity interaction Z-score,[4]; [15],-0.0695 ± 0.25
same,promoter activity interaction Z-score,[4]; [16],0.307 ± 0.13
same,promoter activity interaction Z-score,[4]; [17],0.189 ± 0.15
same,promoter activity interaction Z-score,[4]; [18],-0.133 ± 0.22
same,promoter activity interaction Z-score,[4]; [19],-0.0487 ± 0.067
same,promoter activity interaction Z-score,[4]; [20],0.484 ± 0.11
same,promoter activity interaction Z-score,[4]; [21],0.567 ± 0.37
same,promoter activity interaction Z-score,[4]; [22],0.804 ± 0.41
same,promoter activity interaction Z-score,[4]; [23],0.352 ± 0.25
same,promoter activity interaction Z-score,[5]; [8],0.198 ± 0.54
same,promoter activity interaction Z-score,[5]; [9],-0.278 ± 0.4
same,promoter activity interaction Z-score,[5]; [10],-0.498 ± 0.88
same,promoter activity interaction Z-score,[5]; [11],-0.368 ± 0.72
same,promoter activity interaction Z-score,[5]; [12],0.517 ± 0.91
same,promoter activity interaction Z-score,[5]; [13],0.53 ± 0.53
same,promoter activity interaction Z-score,[5]; [14],-0.0465 ± 0.47
same,promoter activity interaction Z-score,[5]; [15],-0.206 ± 0.084
same,promoter activity interaction Z-score,[5]; [16],0.0253 ± 0.099
same,promoter activity interaction Z-score,[5]; [17],-0.564 ± 0.03
same,promoter activity interaction Z-score,[5]; [18],-0.172 ± 0.36
same,promoter activity interaction Z-score,[5]; [19],-0.633 ± 0.39
same,promoter activity interaction Z-score,[5]; [20],0.15 ± 0.3
same,promoter activity interaction Z-score,[5]; [21],-0.571 ± 0.48
same,promoter activity interaction Z-score,[5]; [22],0.0676 ± 0.18
same,promoter activity interaction Z-score,[5]; [23],-0.509 ± 0.51
same,promoter activity interaction Z-score,[6]; [8],-0.265 ± 0.12
same,promoter activity interaction Z-score,[6]; [9],-0.27 ± 0.0046
same,promoter activity interaction Z-score,[6]; [10],-0.311 ± 0.21
same,promoter activity interaction Z-score,[6]; [11],-0.36 ± 0.21
same,promoter activity interaction Z-score,[6]; [12],-0.21 ± 0.083
same,promoter activity interaction Z-score,[6]; [13],-0.161 ± 0.02
same,promoter activity interaction Z-score,[6]; [14],-0.36 ± 0.053
same,promoter activity interaction Z-score,[6]; [15],-0.318 ± 0.36
same,promoter activity interaction Z-score,[6]; [16],-0.205 ± 0.22
same,promoter activity interaction Z-score,[6]; [17],-0.41 ± 0.026
same,promoter activity interaction Z-score,[6]; [18],-0.292 ± 0.098
same,promoter activity interaction Z-score,[6]; [19],-0.397 ± 0.33
same,promoter activity interaction Z-score,[6]; [20],-0.492 ± 0.0079
same,promoter activity interaction Z-score,[6]; [21],-0.464 ± 0.087
same,promoter activity interaction Z-score,[6]; [22],-0.389 ± 0.024
same,promoter activity interaction Z-score,[6]; [23],-0.476 ± 0.5
same,promoter activity interaction Z-score,[7]; [8],-0.648 ± 0.31
same,promoter activity interaction Z-score,[7]; [9],-0.358 ± 0.66
same,promoter activity interaction Z-score,[7]; [10],0.771 ± 0.35
same,promoter activity interaction Z-score,[7]; [11],-0.943 ± 0.29
same,promoter activity interaction Z-score,[7]; [12],-0.618 ± 1.8
same,promoter activity interaction Z-score,[7]; [13],0.4 ± 0.71
same,promoter activity interaction Z-score,[7]; [14],0.609 ± 0.4
same,promoter activity interaction Z-score,[7]; [15],-0.368 ± 0.54
same,promoter activity interaction Z-score,[7]; [16],-0.0827 ± 0.073
same,promoter activity interaction Z-score,[7]; [17],-0.203 ± 0.14
same,promoter activity interaction Z-score,[7]; [18],-0.414 ± 0.69
same,promoter activity interaction Z-score,[7]; [19],0.14 ± 0.66
same,promoter activity interaction Z-score,[7]; [20],0.133 ± 0.26
same,promoter activity interaction Z-score,[7]; [21],-0.216 ± 0.12
same,promoter activity interaction Z-score,[7]; [22],0.188 ± 0.21
same,promoter activity interaction Z-score,[7]; [23],-0.969 ± 1.2
